The source of these data is PubChem BioAssay (NCATS).

Experiment [1] can be described thus: qHTS for Inhibitors of Plasmodium falciparum (DD2) proliferation (AID 504314). Summed up:
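Erythrocytes infected with P. falciparum (0.3% parasitemia, 2.5% hematocrit final) were incubated with compounds for 72 h at 37C, 5% CO2. Parasite DNA was detected by SYBR Green I fluorescence after saponin/Triton lysis, normalized to artemisinin (0.29 uM) and DMSO controls.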
(In general: Quantitative high-throughput screening tests each substance at several concentrations.)

Experiment [2] in a line: qHTS for Inhibitors of Plasmodium falciparum (GB4) proliferation (AID 504315). Also: nearly all actives have a fitted effect of over 50% in size. The method, boiled down:
(§1)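 Erythrocytes infected with P. falciparum line (0.3% parasitemia, 2.5% hematocrit final) incubated with compounds 72 h at 37 °C, 5% CO2; SYBR Green lysis buffer added, fluorescence read next day. Normalized to 0.29 uM artemisinin and DMSO.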

The nature of experiment [3]: qHTS for Inhibitors of Plasmodium falciparum (7G8) proliferation (AID 504316). Also: nearly all actives have a fitted effect of over 65% in size. Summed up: as §1
The nature of experiment [4]: qHTS for Inhibitors of Plasmodium falciparum (HB3) proliferation (AID 504318). Also: nearly all actives have a fitted effect of over 60% in size. The method, boiled down:
as §1

Experiment [5] in a line: qHTS for Inhibitors of Plasmodium falciparum (CP250) proliferation (AID 504320). The method, boiled down:
as §1

Molecules are shown by their SMILES. Results filed as inconclusive are left out. Unmarked numbers belong to inactive results. Active and inactive are the calls of the source. Calls follow the shape of the dose curve; as a rule, active = well fitted curve in the direction sought with a large enough effect; inconclusive = small, poorly fitted or top-dose-only effect, or another doubt; inactive = no such curve, though single readings can be large; an effect the other way counts as inactive or inconclusive.
Potency is read from the fitted curve at half-maximal effect.

Regarding `CC1(OC(=O)CCc2ccccc2)C(=O)C=C2C=C3CCCN3C=C2C1=O` (configuration not stated), the Potency entry in experiment [1], in experiment [2], in experiment [3] and in experiment [4] was “inactive” in each case.
As to `CCN1C(=O)N[C@@H](c2ccccc2)C(C(=O)OC)=C1C`, the Potency result in experiment [1], in experiment [2], in experiment [3] and in experiment [4] was “inactive” each time.
In the case of `CCCCC1=CC2=CC(=O)C(C)(OC(=O)CC)C(=O)C2=CN1CCCOC(C)C` (configuration not stated), the Potency result in experiment [1], in experiment [2], in experiment [3] and in experiment [4] was “inactive” in each case.
With `C[C@@H]1CC[C@H]2C(=O)N(Cc3ccc(Cl)cc3)C[C@H](O)CN2[C@@H]1c1ccc(Br)cc1`, in experiment [1], the Potency was 1690 nM (active).
For the compound `C=CCOC(=O)N[C@@H](c1ccc(Br)cc1)C(C(C)=O)C(C)=O`, the Potency entry in experiment [1], in experiment [2], in experiment [3] and in experiment [4] was “inactive” each time.
Take `COC(=O)C1=C(C(=O)OC)[C@@H]2N(C)c3ccccc3[C@@]23C[C@@H](C(=O)OC)N(S(=O)(=O)c2ccc(C(F)(F)F)cc2)C3=N1`: the Potency entry in experiment [1] was “inactive”. Besides, the Potency in experiment [2] was 2130 nM (active).
As for `COc1ccc(-c2nc3c(c4c2C[C@H](c2ccccc2)OC4)CN(C(=O)NCCc2c[nH]c4ccccc24)CC3)c(C)c1`, the Potency entry in experiment [1], in experiment [2], in experiment [3], in experiment [4] and in experiment [5] was “inactive” each time.
Consider `COC/C=C/C1=CC2=CC(=O)C(C)(OC(=O)c3cnc4ccccc4n3)C(=O)C2=CN1C1CC1` (configuration not stated), for which the Potency entry in experiment [1], in experiment [2], in experiment [3] and in experiment [4] was “inactive” throughout.
Consider `CC#CCN1c2ccccc2[C@]23C[C@@H](C(=O)OC)N(S(=O)(=O)c4ccc(OC)cc4)C2=NC(C(=O)OC)=C(C(=O)OC)[C@H]13`, for which the Potency result in experiment [1] was “inactive”. For the same compound, the Potency in experiment [2] was 2130 nM (active).
Take `COCCN1C=C2C(=O)C(C)(OC(=O)CCC(=O)OC)C(=O)C(Br)=C2C=C1c1ccc(OC)cc1` (configuration not stated): the Potency entry in experiment [1], in experiment [2], in experiment [3] and in experiment [4] was “inactive” throughout.
As for `COC(=O)N[C@@H](c1cccc(C)c1)[C@]1(C(C)=O)CCCC1=O`, the Potency entry in experiment [1], in experiment [2], in experiment [3] and in experiment [4] was “inactive” each time.
Regarding `COC(=O)C1=C(C(=O)OC)[C@@H]2N(C)c3ccc(OC)cc3[C@@]23C[C@@H](C(=O)OC)N(C(=O)C2CCC2)C3=N1`, the Potency entry in experiment [1], in experiment [2], in experiment [3], in experiment [4] and in experiment [5] was “inactive” throughout.
For `CC#CCN1c2ccccc2[C@]23C[C@@H](C(=O)OC)N(S(=O)(=O)c4ccc(C(F)(F)F)cc4)C2=NC(C(=O)OC)=C(C(=O)OC)[C@H]13`, the Potency entry in experiment [1] was “inactive”. The Potency in experiment [2] is 1900 nM (active).
For `Nc1ccccc1C(=O)C=Cc1ccccc1` the same measures were “inactive” and “inactive”.
With `CC(CCN1CCCc2nc(C)c(C)cc21)=NO[C@H](C)c1cn([C@@H]2COC[C@@H]2O)nn1`, the Potency entry in experiment [1], in experiment [2], in experiment [3] and in experiment [4] was “inactive” in each case.
With `COC(=O)C1=C(C(=O)OC)[C@@H]2N(Cc3ccccc3)c3ccccc3[C@@]23C[C@@H](C(=O)OC)N(C(=O)NCCBr)C3=N1`, the Potency entry in experiment [1], in experiment [2], in experiment [3], in experiment [4] and in experiment [5] was “inactive” in each case.
Take `COC(=O)CCC(=O)OC1(C)C(=O)C=C2C=C(C3CC3)N(Cc3ccccc3)C=C2C1=O` (configuration not stated): the Potency result in experiment [1], in experiment [2], in experiment [3] and in experiment [4] was “inactive” each time.
For the compound `CC#CCN1c2ccccc2[C@]23C[C@@H](C(=O)OC)N=C2NC(C(=O)OC)=C(C(=O)OC)[C@H]13`, the Potency result in experiment [1], in experiment [2], in experiment [3] and in experiment [4] was “inactive” in each case.
Turning to `COC/C=C/C1=CC2=CC(=O)C(C)(OC(=O)c3cnc4ccccc4n3)C(=O)C2=CN1c1ccc(CO)cc1` (configuration not stated), the Potency entry in experiment [1], in experiment [2], in experiment [3] and in experiment [4] was “inactive” in each case.
Take `CCOC(=O)CN1C(=O)N[C@@H](c2cccs2)C(C(C)=O)=C1C`: the Potency result in experiment [1], in experiment [2], in experiment [3] and in experiment [4] was “inactive” in each case.
`COC(=O)C1=C(C(=O)OC)[C@@H]2N(C)c3ccccc3[C@@]23C[C@@H](C(=O)OC)N(S(=O)(=O)c2ccc([N+](=O)[O-])cc2)C3=N1`: in experiment [1], the Potency result is “inactive”. Moreover, the Potency in experiment [2] was 1690 nM (active).
For `CC(=O)C1=C(C)N(Cc2ccccc2)C(=O)N[C@H]1c1cccc(F)c1`, the Potency entry in experiment [1], in experiment [2], in experiment [3], in experiment [4] and in experiment [5] was “inactive” throughout.
`COC(=O)C1=C(C)N(Cc2ccccc2)C(=O)N[C@H]1c1ccc(Br)cc1`: the Potency result in experiment [1], in experiment [2], in experiment [3], in experiment [4] and in experiment [5] was “inactive” each time.
With `COC(=O)C1=C(C(=O)OC)[C@@H]2N(C)c3ccccc3[C@@]23C[C@@H](C(=O)OC)N(S(=O)(=O)c2ccc(C)cc2)C3=N1`, the Potency entry in experiment [1], in experiment [2], in experiment [3] and in experiment [4] was “inactive” each time.
`FC(F)(F)c1cc(NC(=S)NC23CC4CC(CC(C4)C2)C3)cc(C(F)(F)F)c1`: the Potency was 753 nM (active) in experiment [1]; 1070 nM (active) in experiment [2]; 601 nM (active) in experiment [3]; 478 nM (active) in experiment [4]; 849 nM (active) in experiment [5].
As to `CC#CCN1c2ccccc2[C@]23C[C@@H](C(=O)OC)N(S(=O)(=O)c4ccc5c(c4)OCCN5C)C2=NC(C(=O)OC)=C(C(=O)OC)[C@H]13`, the Potency entry in experiment [1] was “inactive”.
On to `COC(=O)C1=C(C(=O)OC)[C@@H]2N(C)c3ccccc3[C@@]23C[C@@H](CO)N(C(=O)c2ccco2)C3=N1`, for which the Potency result in experiment [1], in experiment [2], in experiment [3], in experiment [4] and in experiment [5] was “inactive” throughout.
Regarding `CCN1C(=O)N[C@@H](CCc2ccccc2)C(C(C)=O)=C1C`, the Potency entry in experiment [1], in experiment [2], in experiment [3], in experiment [4] and in experiment [5] was “inactive” throughout.
For `CC#CCN1c2ccccc2[C@]23C[C@@H](C(=O)OC)N(S(=O)(=O)CCCC)C2=NC(C(=O)OC)=C(C(=O)OC)[C@H]13`, the Potency entry in experiment [1] is “inactive”.
As to `Fc1ccccc1-c1nc(-c2ccccc2)oc1NC1CCCCC1`, the Potency entry in experiment [1], in experiment [2], in experiment [3], in experiment [4] and in experiment [5] was “inactive” in each case.
As to `COC/C=C/C1=CC2=CC(=O)C(C)(OC(=O)c3cnc4ccccc4n3)C(=O)C2=CN1c1cccc(C#N)c1` (configuration not stated), the Potency result in experiment [1], in experiment [2], in experiment [3] and in experiment [4] was “inactive” in each case.
As for `COC(=O)N[C@H](C(C(=O)OC)=C(C)NCc1ccccc1)c1cccc(F)c1`, the Potency entry in experiment [1], in experiment [2], in experiment [3] and in experiment [4] was “inactive” in each case.
With `COCCN1C(=O)N(C)[C@@H](c2ccccc2)C(C(C)=O)=C1C`, the Potency entry in experiment [1], in experiment [2], in experiment [3], in experiment [4] and in experiment [5] was “inactive” in each case.
`COC/C=C/C1=CC2=CC(=O)C(C)(OC(=O)c3cnc4ccccc4n3)C(=O)C2=CN1c1ccccc1` (configuration not stated): the Potency entry in experiment [1], in experiment [2], in experiment [3], in experiment [4] and in experiment [5] was “inactive” each time.
On to `CC[C@@H](C)CN1C(=O)N[C@@H](c2ccccc2)C(C(=O)OC)=C1C`, for which the Potency result in experiment [1], in experiment [2], in experiment [3] and in experiment [4] was “inactive” throughout.
On to `COCCN1C(=O)N[C@@H](c2ccccc2)[C@H](C(=O)OC)[C@H]1C`, for which the Potency entry in experiment [1], in experiment [2], in experiment [3], in experiment [4] and in experiment [5] was “inactive” throughout.
`COc1ccc(-c2nc3c(c4c2C[C@H](c2ccccc2)OC4)CN(C(=O)C2CCCCC2)CC3)c(C)c1`: the Potency result in experiment [1] is “inactive”.
As to `COC(=O)CCCC1=CC2=CC(=O)C(C)(OC(=O)c3cccs3)C(=O)C2=CN1c1cccc(C#N)c1` (configuration not stated), the Potency entry in experiment [1], in experiment [2], in experiment [3] and in experiment [4] was “inactive” in each case.
